# Assay results published in PubChem BioAssay (NCATS).
# Inconclusive results are not listed. Active and inactive are the calls of the source. Unless noted, calls come from the whole dose curve; as a rule, active = well fitted curve in the direction sought with a large enough effect; inconclusive = small, poorly fitted or top-dose-only effect, or another doubt; inactive = no such curve, though single readings can be large; an effect the other way counts as inactive or inconclusive.
# What was measured:
# [1] = target: Cytochrome P450 2D6 (Homo sapiens) (UniProt P10635); experiment: Cytochrome P450 family 2 subfamily D member 6 (CYP2D6) small molecule antagonists: luciferase biochemical (cell-free) qHTS assay (AID 1645840; active = well fitted curve in the direction sought with a large enough effect in the repeat runs; an effect the other way counts as inactive or inconclusive; note: nearly all actives have a fitted effect of over 55% in size)
# Sequence of Cytochrome P450 2D6 (Homo sapiens) (P10635 whole entry, looked up): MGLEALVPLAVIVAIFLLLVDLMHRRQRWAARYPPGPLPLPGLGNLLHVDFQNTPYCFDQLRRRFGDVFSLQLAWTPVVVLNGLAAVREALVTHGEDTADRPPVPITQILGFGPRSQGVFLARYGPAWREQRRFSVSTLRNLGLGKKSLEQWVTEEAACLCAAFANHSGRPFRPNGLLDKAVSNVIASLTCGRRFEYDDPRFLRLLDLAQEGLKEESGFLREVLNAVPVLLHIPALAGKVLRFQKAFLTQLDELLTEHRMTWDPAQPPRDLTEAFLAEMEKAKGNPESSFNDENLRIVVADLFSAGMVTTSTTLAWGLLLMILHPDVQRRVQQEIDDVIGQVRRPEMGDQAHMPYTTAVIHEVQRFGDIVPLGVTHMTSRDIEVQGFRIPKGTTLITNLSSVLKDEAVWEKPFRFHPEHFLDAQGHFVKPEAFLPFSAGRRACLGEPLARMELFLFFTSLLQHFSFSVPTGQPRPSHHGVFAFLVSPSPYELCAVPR
# Summary of the method: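 P450-Glo CYP2D6 system: proluciferin substrate converted by enzyme to luciferin, read by luminescence proportional to activity. Enzyme-substrate mix with compound 10 min at room temperature, then NADPH regeneration 1 h before detection reagent.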
# [2] = target: Cytochrome P450 2C9 (Homo sapiens) (UniProt P11712); experiment: Cytochrome P450 family 2 subfamily C member 9 (CYP2C9) small molecule antagonists: luciferase biochemical (cell-free) qHTS assay (AID 1645842; active = well fitted curve in the direction sought with a large enough effect in the repeat runs; an effect the other way counts as inactive or inconclusive; note: nearly all actives have a fitted effect of over 55% in size)
# Sequence of Cytochrome P450 2C9 (Homo sapiens) (P11712 whole entry, looked up): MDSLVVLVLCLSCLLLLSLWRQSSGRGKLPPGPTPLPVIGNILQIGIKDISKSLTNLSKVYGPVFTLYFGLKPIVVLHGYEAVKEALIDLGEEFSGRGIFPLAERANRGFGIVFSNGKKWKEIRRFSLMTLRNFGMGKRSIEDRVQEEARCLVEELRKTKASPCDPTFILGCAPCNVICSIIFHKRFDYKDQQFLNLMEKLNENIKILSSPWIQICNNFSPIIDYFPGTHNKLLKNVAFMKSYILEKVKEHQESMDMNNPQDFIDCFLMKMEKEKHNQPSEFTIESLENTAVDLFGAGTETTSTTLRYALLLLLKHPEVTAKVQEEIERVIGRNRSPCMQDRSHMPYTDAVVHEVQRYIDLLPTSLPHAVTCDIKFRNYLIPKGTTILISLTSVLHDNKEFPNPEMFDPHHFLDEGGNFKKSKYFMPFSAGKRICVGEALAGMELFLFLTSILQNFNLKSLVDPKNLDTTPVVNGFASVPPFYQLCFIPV
# Summary of the method: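 P450-Glo CYP2C9 system: proluciferin substrate with enzyme in mix containing 0.4% BSA, 10 min at room temperature, then NADPH regeneration solution added and incubated 1 h at 37C. Detection reagent stopped reaction; luminescence read after 20 min as RLU.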
# [3] = Primary qHTS for inhibitors of nuclear receptor binding SET domain protein 2 (NSD2) in an isogenic RCH-ACV NSD2 p.E1099K mutant (9B) (AID 1645876); note: nearly all actives have a fitted effect of over 70% in size
# [4] = Primary qHTS for inhibitors of nuclear receptor binding SET domain protein 2 (NSD2) in an RCH-ACV wild type WT cells (2C) (AID 1645877); note: nearly all actives have a fitted effect of over 70% in size
# Potency is the fitted concentration of half-maximal effect.
Structure (SMILES),Potency [1],Potency [2],Potency [3],Potency [4]
COc1ccccc1N1CCN(CC(C(=O)NC(C)(C)C)c2ccccc2)CC1 (stereo not given),1.69 µM (active),12 µM (active),inactive,inactive
Fc1ccc(-c2nc(C3CCNCC3)sc2-c2ccnc(NC3CC3)n2)cc1,6.01 µM (active),16.9 µM (active),8.17 µM (active),6.49 µM (active)
CCOC(=O)N1CCC(N2CCC[C@@H](NC(=O)c3ccccc3C)C2)CC1,16.9 µM (active),inactive,inactive,inactive
COc1ccc(-c2cnc3c(-c4cccc5ncccc45)cnn3c2)cc1,inactive,12 µM (active),inactive,inactive
COc1cc(NC(=O)c2cc(C3CC3)on2)c(OC)cc1Cl,2.39 µM (active),10.7 µM (active),inactive,inactive
Nc1nc2c(cnn2CCCc2ccc(O)cc2)c2nc(-c3ccco3)nn12,inactive,3.01 µM (active),inactive,inactive
Cc1c(C(=O)Nc2ccc(N3CCC(N4CCOCC4)CC3)c(C#N)c2)cnn1-c1ccc(Cl)cc1,12 µM (active),2.13 µM (active),0.23 µM (active),0.23 µM (active)
Cc1nc(C(=O)N2CCC[C@H]2Cc2nnc(-c3ccccc3)o2)c(-c2ccccc2F)s1,inactive,10.7 µM (active),inactive,inactive
CC(C)CCNc1ncccc1C(=O)N1CCN(Cc2ccccc2)CC1,5.35 µM (active),10.7 µM (active),inactive,inactive
CC(C)S(=O)(=O)c1ccc2nccc(Nc3ccc4scnc4c3)c2c1,10.7 µM (active),6.74 µM (active),9.34 µM (active),10.5 µM (active)
